Consider 13 compounds from PubChem BioAssay.

A short description of assay [1]: resazurin metabolic signal in HepG2 cells – cell-based, resazurin fluorescence, 24 h, PK04 Diversity Set, profiling panel (AID 1172). Note: test concentration not given here. The following applies: HepG2 viability, higher = more signal. For orientation: The colour change of resazurin is a common sign of viable cells or microbes.
Assay [2] is described as follows: budding yeast growth changes without added modifier – OD600, strain BY4716, 24 h, basal condition, primary screen (AID 1173). The following applies: S. cerevisiae BY4716 growth, OD600, 24 h; higher = more signal, called active from +8 up or from −8 down.
The nature of assay [3]: viability profiling in MM1S myeloma cells – cell-based, resazurin fluorescence, basal, 24 h, PK04 Diversity Set, profiling panel (AID 1174).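 Note: MM1S multiple myeloma cell line; test concentration not given here.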 As to conditions: higher = more signal, called active from +8 up or from −8 down.
In assay [4] the target is Dihydroorotate dehydrogenase (quinone), mitochondrial (Plasmodium falciparum (isolate 3D7)) (UniProt Q08210). The assay is described as follows: inhibition of P. falciparum DHODH – biochemical, C-terminal His tag, absorbance 600 nm, primary screen (AID 1175).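 Note: recombinant parasite enzyme with a five histidine tag at its C terminus; test concentration not given here.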 As to conditions: PfDHODH enzyme, DCIP absorbance 600 nm; higher = more signal, called active from +8 up or from −8 down.
Sequence of Dihydroorotate dehydrogenase (quinone), mitochondrial (Plasmodium falciparum (isolate 3D7)) (Q08210 whole entry, looked up): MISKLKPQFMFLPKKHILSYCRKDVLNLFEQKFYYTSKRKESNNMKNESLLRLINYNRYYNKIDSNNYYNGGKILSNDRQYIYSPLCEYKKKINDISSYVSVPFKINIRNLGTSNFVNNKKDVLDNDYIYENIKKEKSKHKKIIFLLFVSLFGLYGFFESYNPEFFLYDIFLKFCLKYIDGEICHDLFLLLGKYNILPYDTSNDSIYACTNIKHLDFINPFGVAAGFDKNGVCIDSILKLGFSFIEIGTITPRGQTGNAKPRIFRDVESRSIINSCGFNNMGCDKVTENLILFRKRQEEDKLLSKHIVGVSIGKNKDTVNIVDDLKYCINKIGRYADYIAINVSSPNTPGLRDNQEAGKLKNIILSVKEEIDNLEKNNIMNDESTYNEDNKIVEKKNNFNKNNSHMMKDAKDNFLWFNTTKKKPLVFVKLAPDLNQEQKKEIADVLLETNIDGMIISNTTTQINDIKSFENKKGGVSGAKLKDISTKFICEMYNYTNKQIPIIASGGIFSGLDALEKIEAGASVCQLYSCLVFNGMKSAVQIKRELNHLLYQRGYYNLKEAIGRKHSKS

Assay [5] can be described thus: inhibition of PAO1 biofilm formation – strain PAO1, LB-PBS medium, absorbance 600 nm, primary screen (AID 1176). Note: test concentration not given here. The following applies: P. aeruginosa PAO1 growth/biofilm, A600, 12 h; higher = more signal.
A short description of assay [6]: growth modulation of vineyard yeast isolate – strain RM11-1a, OD600, basal, 24 h, primary screen (AID 1177).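 Note: cultures grown under basal conditions with no added stressor; test concentration not given here.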 The following applies: S. cerevisiae RM11-1a growth, OD600, 24 h; higher = more signal, called active from +8 up or from −8 down.
Assay [7] in a line: growth of efflux-deficient E. coli DRC39 – strain DRC39, OD650, 24 h, E. coli filamentation inducers, primary screen (AID 1178).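 Note: growth measured as culture turbidity by optical density at 650 nm; test concentration not given here.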 As to conditions: E. coli DRC39 acrAB, higher = more signal, called active from +8 up or from −8 down.
The nature of assay [8]: growth of efflux-deficient E. coli DRC39 – strain DRC39, OD650, 48 h, E. coli filamentation inducers, primary screen (AID 1179).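 Note: screen aims at cell division blockers that make cells filament.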 The following applies: E. coli DRC39 delta-acrAB growth, higher = more signal, called active from +8 up or from −8 down.
Assay [9] can be described thus: viability profiling in RPMI8226 myeloma cells – cell-based, resazurin fluorescence, basal, 24 h, PK04 Diversity Set, profiling panel (AID 1180).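 Note: RPMI8826 multiple myeloma cell line at 5000 cells per well; test concentration not given here.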 As to conditions: higher = more signal.
Assay [10] addresses E3 ubiquitin-protein ligase XIAP (Homo sapiens) (UniProt P98170). The assay is described as follows: small molecules binding XIAP protein – biophysical, small-molecule microarray, fluorescence 635 nm, primary screen (AID 1181).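 Note: score merges 667 nm emission and signal to noise over triplicate slides.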 As to conditions: higher = more signal.

The structures appear in SMILES notation. Calls of active or inactive are those of the source. Unless noted, the rule behind the calls is not given here.

Sequence of E3 ubiquitin-protein ligase XIAP (Homo sapiens) (P98170 whole entry, looked up): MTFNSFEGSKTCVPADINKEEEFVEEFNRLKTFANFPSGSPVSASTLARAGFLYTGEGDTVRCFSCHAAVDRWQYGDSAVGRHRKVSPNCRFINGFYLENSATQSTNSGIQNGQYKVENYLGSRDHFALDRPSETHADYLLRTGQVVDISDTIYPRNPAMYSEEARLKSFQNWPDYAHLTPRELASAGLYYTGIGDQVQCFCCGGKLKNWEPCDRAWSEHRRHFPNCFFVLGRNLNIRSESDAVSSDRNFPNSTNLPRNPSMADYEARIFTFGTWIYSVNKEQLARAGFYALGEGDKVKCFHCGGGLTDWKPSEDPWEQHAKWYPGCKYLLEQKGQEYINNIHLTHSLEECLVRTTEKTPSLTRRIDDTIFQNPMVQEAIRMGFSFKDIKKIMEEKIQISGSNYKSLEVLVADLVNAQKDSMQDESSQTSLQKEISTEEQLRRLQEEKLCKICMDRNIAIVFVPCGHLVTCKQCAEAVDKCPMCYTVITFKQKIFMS

Take `COCC(=C=CC[C@@H](O)c1cccc(OCCO)c1)C[C@@H](O)c1ccccn1`: the z-score was 0.353 in assay [1]; -0.449 (inactive) in assay [2]; 0.423 (inactive) in assay [3]; -0.353 (inactive) in assay [5]; 0.0156 (inactive) in assay [6]; 0.947 (inactive) in assay [7]. The z-score was 0.604 (inactive) in [8] and 0.973 in [9]. For the same compound, the composite z-score in assay [4] is -1.61 (inactive); in [10], 0.0471.
For the compound `CC[C@@H]1C=C(C(=O)O)[C@H](c2ccc(Br)cc2)N1S(=O)(=O)c1ccc(C)cc1`, the z-score in [1] was -0.386; in assay [2], -0.14 (inactive); in assay [3], -0.459 (inactive); in assay [5], -0.116 (inactive); in assay [6], -0.716 (inactive); in assay [7], -0.593 (inactive). Moreover, the z-score in [8] is 0.295 (inactive); in assay [9], -1.51. Moreover, the results for the composite z-score in assay [4] and in [10] were -0.412 (inactive) and 0.157, respectively.
Turning to `Cc1ccc(S[C@]2(C(=O)NC3CC3)CC(=O)N(Cc3ccccc3)[C@@H]2c2ccc(CO)cc2I)cc1`, the z-score in assay [1] is 0.417; in assay [2] it was -3.23 (inactive); in [3], -2.45 (inactive); in assay [5] it was 0.751 (inactive); in assay [6] it was -1.46 (inactive); in assay [7], 0.714 (inactive). The z-score is 0.753 (inactive) in assay [8] and -1.71 in assay [9]. The composite z-score in assay [4] was -1.47 (inactive); in assay [10], -0.252.
Take `C=C(COC)C(=O)CC[C@@H](OC(C)=O)c1ccc(CO)o1`: the z-score was -0.173 in assay [1]; 0.227 (inactive) in [2]; 0.145 (inactive) in [3]; 0.838 (inactive) in assay [5]; -1.23 (inactive) in assay [6]; -0.216 (inactive) in assay [7]. Also, the figures for the z-score in assay [8] and in [9] were -0.107 (inactive) and 0.0972, respectively. The composite z-score in assay [4] is -3.24 (inactive); in assay [10] it was 0.383.
Regarding `CCOC(=O)C[C@H]1[C@H](OC(=O)c2cc3ccccc3oc2=O)[C@@H](NC(=O)c2ccccc2)c2cc(OCCCO)ccc2N1C(=O)c1ccc2ccccc2n1`, the z-score in assay [1] was -0.359; in [2], -0.594 (inactive); in assay [3], -1.04 (inactive); in assay [5] it was -0.246 (inactive); in assay [6] it was -0.5 (inactive); in [7], -0.741 (inactive). Besides, the z-score in [8] was -1.2 (inactive); in [9], -1.16. Further, the composite z-score in assay [4] was 0.542 (inactive); in [10] it was -0.28.
With `C=C(CCCC)/C(=C/C[C@@H](OC(=O)c1ccncc1)c1ccc(OCCO)cc1)c1cc(C(=O)OC)ccc1OC`, the z-score in assay [1] is 0.691; in assay [2] it was 1.1 (inactive); in assay [3], 0.234 (inactive); in assay [5], -0.39 (inactive); in [6] it was 0.826 (inactive); in [7] it was 0.885 (inactive). For the same compound, the z-score is 0.868 (inactive) in assay [8] and 0.572 in assay [9]. The composite z-score in assay [4] is -0.265 (inactive); in assay [10], -0.141.
For the compound `COC(=O)[C@@]1(Cc2ccccc2)[C@H]2c3cc(C(=O)N4CCCC4)n(Cc4ccc(S(C)(=O)=O)cc4)c3C[C@H]2CN1C(=O)c1ccccc1`, the z-score in assay [1] is -0.837; in assay [2], 0.912 (inactive); in assay [3] it was -0.774 (inactive); in [5] it was 0.206 (inactive); in [6], -0.33 (inactive); in [7], -1.33 (inactive). For the same compound, the z-score in [8] was -0.195 (inactive); in assay [9] it was -1.14. The composite z-score in assay [4] is -0.467 (inactive); in [10] it was -0.105.
Take `CCOC(=O)C[C@H]1[C@H](OC(=O)c2ccc(C(=O)c3ccccc3)cc2)[C@@H](NC(=O)c2ccccc2)c2cc(OCCCO)ccc2N1C(=O)Cc1ccc(OC)cc1`: the z-score in assay [1] is 0.844; in [2] it was 0.0931 (inactive); in assay [3], 0.399 (inactive); in assay [5] it was 0.62 (inactive); in assay [6] it was 0.17 (inactive); in [7], 0.722 (inactive). The z-score in assay [8] was 0.419 (inactive); in assay [9], 0.702. For the same compound, the composite z-score is 0.107 (inactive) in assay [4] and -0.102 in [10].
As to `COc1ccc([Si](C)(C)[C@@H]2[C@@H](CC(=O)N3CCC[C@H]3CO)O[C@]3(C(=O)N(c4ccccc4)c4ccccc43)[C@H]2C)cc1`, the z-score in assay [1] was 0.733; in [2], -1.39 (inactive); in [3], 0.315 (inactive); in assay [5], -0.106 (inactive); in assay [6], -1.2 (inactive); in [7] it was 0.193 (inactive). Also, the z-score in assay [8] was 0.258 (inactive); in assay [9] it was 0.729. The figures for the composite z-score in assay [4] and in assay [10] were -1.27 (inactive) and 0.217, respectively.
In the case of `CCC(CC)C(O)C1C=CC2C(=O)NC(=O)C2N1Nc1ccc(Cl)cc1Cl` (stereo not given), the z-score in assay [1] was -1.82; in assay [2], -3.65 (inactive); in assay [3], -1.46 (inactive); in [5], 1.26 (inactive); in [6], 1.27 (inactive); in assay [7], -0.682 (inactive). For the same compound, the z-score in [8] is -0.459 (inactive); in assay [9] it was -1.52. For the same compound, the composite z-score in assay [4] is 0.925 (inactive); in assay [10], 0.0187.
Regarding `CCC(CC)C(O)C1C=CC2C(=O)NC(=O)C2N1Nc1ccccn1` (stereo not given), the z-score was -1.34 in assay [1]; 0.341 (inactive) in [2]; -1.76 (inactive) in assay [3]; 0.503 (inactive) in [5]; 0.469 (inactive) in assay [6]; -0.485 (inactive) in assay [7]. The z-score is 0.333 (inactive) in assay [8] and -1.11 in assay [9]. The composite z-score in [4] is -0.629 (inactive); in assay [10], 0.162.
With `CO[C@H]1O[C@H](CO)[C@@H](OC(=O)Nc2ccc(C(F)(F)F)cc2)[C@H](OC(=O)Nc2ccc3c(c2)OCO3)[C@@H]1OC(=O)Nc1ccc2c(c1)OCO2`, the z-score in assay [1] is -1.09; in assay [2], 0.867 (inactive); in assay [3] it was -2.45 (inactive); in assay [5] it was 1.54 (inactive); in [6] it was 3.25 (inactive); in [7], 1.53 (inactive). Also, the z-score in assay [8] is 0.2 (inactive); in assay [9], -1.97. Further, the results for the composite z-score in [4] and in assay [10] were 0.524 (inactive) and 0.098, respectively.
On to `CN(C)CCCCCCNC(=O)[C@H]1C[C@H]2C(=O)N3CCC[C@H]3C(=O)N2[C@H]1c1ccc(O)cc1`, for which the z-score in assay [1] is -0.564; in assay [2] it was -0.444 (inactive); in [3], 0.472 (inactive); in assay [5], 1.44 (inactive); in [6], -0.327 (inactive); in assay [7] it was 0.113 (inactive). Besides, the z-score is -0.523 (inactive) in assay [8] and -0.0213 in assay [9]. In addition, the composite z-score in assay [4] was -1.76 (inactive); in [10] it was 0.23.
